# Experimental data from PubChem BioAssay (NCATS).
# Records with an inconclusive call do not appear. A call without a number means that no potency is given here. Active and inactive are the calls of the source. Calls come from the whole dose curve; as a rule, active = well fitted inhibition curve with a large enough effect; inconclusive = small, poorly fitted or top-dose-only effect; inactive = no such curve, though single readings can be large or run the other way. *1 amine or outer side, *2 acyl side, *3 side chain or, on linkers, in order; H or OH if unused. Where a SMILES comes first, the peptide text is derived from it. Bridges are numbered along the chain shown (N, C = ends). X6 = O=C(CCC[*:2])[*:1]
# Test: P-glycoprotein substrates identified in KB-3-1 adenocarcinoma cell line, qHTS therapeutic library screen (AID 1346986); note: nearly all actives have a fitted effect of over 60% in size
# Settings: KB-3-1 parental cells viability, CellTiter-Glo, 72 h; series mostly up to 44.5 µM
# Summary of the method: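 Compounds were tested in dose-response against KB-3-1 and KB-8-5-11 cells at 37 degree C for 72 h, and viability was measured by luminescence. AC50 values came from curve fitting with class-based activity calls.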
SMILES,outcome,Potency
C[C@@H]1O[C@@H](O[C@H]2[C@H](OC(=O)[C@]34CCC(C)(C)C[C@H]3C3=CCC5[C@@]6(C)CC[C@H](O[C@@H]7O[C@H](CO[C@@H]8OC[C@H](O)[C@H](O)[C@H]8O)[C@@H](O)[C@H](O)[C@H]7O)C(C)(C)C6CC[C@@]5(C)[C@]3(C)C[C@H]4O)OC[C@@H](O)[C@@H]2O)[C@H](O)[C@H](O)[C@H]1O[C@@H]1OC[C@H](O)[C@H](O[C@@H]2OC[C@@H](O)[C@H](O)[C@H]2O)[C@H]1O (stereo not given in full),inactive [at 9.29 µM],–
C[C@@H]1CC[C@]2(C(=O)O)CC[C@]3(C)C(=CCC4[C@]5(C)C(CC[C@]43C)C(C)(C)[C@@H](O)[C@H](O)[C@@H]5O)C2[C@]1(C)O (stereo not given in full),–,inactive
C[C@H]1C[C@H]2[C@@H]3CCC4=CC(=O)C=C[C@]4(C)[C@@]3(F)[C@@H](O)C[C@]2(C)[C@@]1(O)C(=O)COP(=O)(O)O,–,inactive
CC1CCC2(O1)C(C)(C)CC(O[C@@H]1O[C@H](CO[C@@H]3OC[C@](O)(CO)[C@H]3O)[C@@H](O)[C@H](O)[C@H]1O)CC2(C)O (stereo not given in full),–,inactive
CC12CCC3c4ccc(O)cc4CCC3C1CCC2OC1OC(C(=O)O)C(O)C(O)C1O (stereo not given),–,inactive
CC(=O)NC(C(=O)OC1CCC(C)(C)C2CC=C3C(=O)OCC3(O)C12C)C(C)C (stereo not given),–,inactive
CC(C(=O)O)C1CCC2(C)C3C(=O)C=C4C(CCC(=O)C4(C)C)C3(C)CCC12C (stereo not given),–,inactive
O=C(/C=C/c1ccc(O)cc1)OCC1=CC2OC(=O)C3=CO[C@@H](O[C@@H]4O[C@H](CO)[C@@H](O)[C@H](O)[C@H]4O)[C@H]1[C@@H]32 (stereo not given in full),–,inactive
CO[C@@H]1COCC[C@@H]1N[C@@H]1CC[C@@](C(=O)N2CCc3ncc(C(F)(F)F)cc3C2)(C(C)C)C1,–,inactive
C[C@@H]1C[C@H](O[C@@H]2O[C@H](CO[C@@H]3OC[C@](O)(CO)[C@H]3O)[C@@H](O)[C@H](O)[C@H]2O)CC(C)(C)[C@H]1/C=C/[C@@H](C)O,–,inactive
COC1CC(=O)CCC(C)OC(=O)CC1O (stereo not given),–,inactive
CC[C@H](C)[C@@H]1NC(=O)[C@H](Cc2ccc(OC)cc2)NC(=O)CCCSC[C@@H](C(=O)N2CCC[C@H]2C(=O)N[C@@H](CC(C)C)C(=O)NCC(N)=O)NC(=O)[C@H](CC(N)=O)NC(=O)[C@H](CCC(N)=O)NC1=O (Y(Me)IQNCPLG-NH2; linker N-5 via X6),–,inactive
CCC1CC2C(C)=CC3CCCCC3C2(C)C2(OC(=O)C(C)(O)OC2=O)O1 (stereo not given),–,inactive
C=CCc1ccc(O[C@@H]2O[C@H](CO)[C@@H](O)[C@H](O)[C@H]2O)c(OC)c1,–,inactive
O=C(NCC(=O)N1CC[C@H](NC2CCC(O)(c3ccc(-c4ncccn4)cn3)CC2)C1)c1cccc(C(F)(F)F)c1 (stereo not given in full),–,inactive
C=CC(C)(O)CC/C=C(\C)C(=O)OC1CC2(C(=O)O)CCC3(C)C(=CCC4C5(C)CCC(OC6OC(COC7OCC(O)C(O)C7O)C(O)C(OC7OCC(O)C(O)C7O)C6OC6OC(CO)C(O)C(O)C6OC6OCC(O)C(O)C6O)C(C)(C)C5CCC43C)C2CC1(C)C (stereo not given),inactive [at 9.29 µM],–
Nc1nc(CC(=O)Nc2ccc(CCNCC(O)c3ccccc3)cc2)cs1 (stereo not given),–,inactive
CCOC(=O)[C@H]1O[C@@H]1C(=O)N[C@@H](CC(C)C)C(=O)NCCC(C)C,–,inactive
CC1OC(OC2C(CO)OC(OCC3OC(OC(=O)C45CCC(C)(C)CC4C4=CCC6C7(C)CCC(OC8OC(C(=O)O)C(O)C(OC9OC(CO)C(O)C(O)C9O)C8O)C(C)(C)C7CCC6(C)C4(C)CC5)C(O)C(O)C3O)C(O)C2O)C(O)C(O)C1O (stereo not given),inactive [at 9.29 µM],–
CC(=O)O[C@H]1CC[C@@]2(CI)C(=CC[C@@H]3[C@@H]2CC[C@]2(C)[C@@H]([C@H](C)CCCC(C)C)CC[C@@H]32)C1,inactive [at 9.29 µM],–

SMILES,outcome,Potency
CC(C)C1=CCC(C)(O)C(OC2OC(CO)C(O)C(O)C2O)C1 (stereo not given),–,inactive
CCCCCCc1cccc(NC(=O)[C@H](N)CCP(=O)(O)O)c1,inactive [at 9.29 µM],–
C[C@@H]1O[C@@H](O[C@@H]2[C@@H](O)[C@H](O[C@@H]3[C@@H](O)[C@@H](O)[C@H](O[C@H]4[C@H](OC(=O)[C@]56CCC(C)(C)C[C@H]5C5=CCC7[C@@]8(C)C[C@H](O)[C@H](O[C@@H]9O[C@@H](C)[C@H](O)[C@@H](O)[C@H]9O)[C@@](C)(CO)C8CC[C@@]7(C)[C@]5(C)C[C@H]6O)O[C@H](C)[C@H](O)[C@@H]4O)O[C@H]3C)OC[C@H]2O)[C@H](O)[C@H](O)[C@H]1O (stereo not given in full),inactive [at 9.29 µM],–
OC[C@H]1O[C@@H](Oc2ccc3c(c2)OC[C@H]2c4cc5c(cc4O[C@@H]32)OCO5)[C@H](O)[C@@H](O)[C@@H]1O,–,inactive
CC(NC(=O)CC(=O)O)c1nc2ccccc2c(=O)[nH]1 (stereo not given),–,inactive
CC1CC(=O)C2=C(O1)OC1(C)CCC3C(C)(C)C=CC(=O)C3(C)C1C2 (stereo not given),–,inactive
CC(C)=CCc1ccc(Oc2c(O)cc(C)cc2CO)c(C(=O)O)c1O,–,inactive
COc1c(OC2OC(CO)C(O)C(O)C2O)ccc(O)c1C(=O)OCc1ccccc1O[C@@H]1O[C@H](CO)[C@@H](O)[C@H](O)[C@H]1O (stereo not given in full),–,inactive
CC1CCC2C(C(=O)O)=CC3C(O)C(C)(C)CC123 (stereo not given),–,inactive
O=C1Nc2ccc(O)cc2O[C@H]1O[C@@H]1O[C@H](CO)[C@@H](O)[C@H](O)[C@H]1O,–,inactive
COc1c(C)c(OCC=C(C)C)cc2c1C(=O)NC2=O,–,inactive
COC1=CC(=O)O[C@@H](/C=C/c2ccccc2)[C@@H]1O,–,inactive
C[C@]12C=CC(=O)C=C1CC[C@@H]1[C@@H]2[C@@H](O)C[C@@]2(C)[C@H]1CC[C@]2(O)C(=O)COC(=O)CCC(=O)O,–,inactive
CCC(CCO[C@@H]1O[C@H](CO[C@H]2OC[C@](O)(CO)[C@H]2O)[C@@H](O)[C@H](O)[C@H]1O)C(C)(C)O (stereo not given in full),–,inactive
C[C@@H]1O[C@@H](O[C@H]2[C@H](OC(=O)C34CCC5(C)C(=CCC6C7(C)CC(O)C(O[C@@H]8O[C@H](C(=O)O)[C@@H](O)[C@H](O)[C@H]8O)C(C)(C(=O)O)C7CCC65C)C3CC(C)(C)CC4O)O[C@H](C)[C@@H](O)[C@@H]2O)[C@H](O)[C@@H](O[C@@H]2OC[C@](O)(CO)[C@H]2O[C@@H]2O[C@H](CO)[C@@H](O)[C@H](O)[C@H]2O)[C@H]1O (stereo not given in full),inactive [at 9.29 µM],–
O=C(O)[C@H]1CCCC[C@H]1C(=O)N1CCc2ccccc2[C@H]1CN1C(=O)c2ccccc2C1=O,–,inactive
CCCCS(=O)(=O)Nc1ncnc(OCCOc2ncc(Br)cn2)c1-c1ccc(Br)cc1,–,inactive
CC(=O)O[C@H](C[C@@H](C)[C@H]1C(=O)[C@H](O)[C@@]2(C)[C@@H]3CCC4C(C)(C)[C@@H](O[C@@H]5OC[C@H](O)[C@H](O)[C@H]5O)CC[C@@]45C[C@@]35CC[C@]12C)[C@@H]1OC1(C)C (stereo not given in full),–,inactive
C[C@@H]1O[C@@H](O[C@H]2[C@H](OC(=O)C34CCC(C)(C)CC3C3=CCC5C6(C)CC(O)C(O[C@@H]7O[C@H](CO)[C@@H](O)[C@H](O)[C@H]7O)C(C)(C(=O)O)C6CCC5(C)C3(CO)CC4)O[C@H](C)[C@H](O)[C@@H]2O)[C@H](O)[C@H](O)[C@H]1O[C@@H]1OC[C@@H](O)[C@H](O)[C@H]1O (stereo not given in full),inactive [at 9.29 µM],–
Cc1ccc2c(c1)C=Cc1cc(C)ccc1C2c1cn(Cc2ccc(C(=O)Nc3nn[nH]n3)o2)c(=O)[nH]c1=S,–,inactive
